# Legend:
# Assay in all cases: DAPPL (digital affinity profiling via proximity ligation, sequencing); 10 mM Tris-HCl pH 7.5, 50 mM NaCl, 1 mM DTT, 4% glycerol, room temperature, 30 min; GST-TFs on glutathione beads, 16-mer random dsDNA library, 0.1% formaldehyde crosslink after washing; high values mean tight binding
# [1] = molecular target: T1, FLI1 (Homo sapiens, UniProt Q01543 1-452); details: protein: recombinant; tags: N-terminal GST; dsDNA, one strand shown
# T1 sequence: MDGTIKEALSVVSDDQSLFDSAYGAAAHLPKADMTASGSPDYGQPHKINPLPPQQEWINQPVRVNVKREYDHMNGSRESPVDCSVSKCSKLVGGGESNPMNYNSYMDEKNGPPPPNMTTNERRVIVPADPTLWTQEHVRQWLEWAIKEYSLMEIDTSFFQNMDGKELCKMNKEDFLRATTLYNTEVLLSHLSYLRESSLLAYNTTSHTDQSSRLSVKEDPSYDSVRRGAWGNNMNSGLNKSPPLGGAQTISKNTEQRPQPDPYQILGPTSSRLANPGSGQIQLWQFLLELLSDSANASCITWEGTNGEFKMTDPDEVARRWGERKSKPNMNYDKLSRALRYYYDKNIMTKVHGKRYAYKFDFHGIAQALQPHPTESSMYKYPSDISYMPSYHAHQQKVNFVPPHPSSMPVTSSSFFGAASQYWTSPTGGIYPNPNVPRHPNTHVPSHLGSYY
# Procedure, shortened: (§1)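 Human transcription factors fused to GST were expressed in yeast, captured on glutathione beads, given DNA barcodes and pooled with a GST-only negative control. Pools were incubated with 200 nmole of a 16-mer random double-stranded DNA library in Tris/NaCl/DTT/glycerol buffer at room temperature for 30 min. They were then washed, crosslinked with 0.1% formaldehyde, proximity-ligated (BsaI/T4 ligase, 1 h, 37 °C), PCR-amplified and sequenced on an Illumina NextSeq500. Binding signal is each 6-mer's read frequency for a factor divided by its frequency for the GST control.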
# [2] = molecular target: T2, ELK1 (Homo sapiens, UniProt P19419 1-428); details: protein: recombinant; tags: N-terminal GST; dsDNA, one strand shown
# T2 sequence: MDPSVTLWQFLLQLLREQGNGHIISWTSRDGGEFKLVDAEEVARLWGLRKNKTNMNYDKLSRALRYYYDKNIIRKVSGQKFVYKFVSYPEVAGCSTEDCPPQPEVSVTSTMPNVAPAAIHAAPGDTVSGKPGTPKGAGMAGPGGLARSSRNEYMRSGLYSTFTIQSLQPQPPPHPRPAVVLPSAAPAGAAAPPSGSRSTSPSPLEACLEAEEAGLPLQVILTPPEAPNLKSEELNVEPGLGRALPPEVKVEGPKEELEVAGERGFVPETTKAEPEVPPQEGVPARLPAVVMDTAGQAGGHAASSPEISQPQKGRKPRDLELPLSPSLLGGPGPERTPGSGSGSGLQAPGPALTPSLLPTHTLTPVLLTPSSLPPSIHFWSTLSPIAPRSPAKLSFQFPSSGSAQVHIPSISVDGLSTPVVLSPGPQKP
# Procedure, shortened: as §1
# [3] = molecular target: T3, GABPA (Homo sapiens, UniProt Q06546 1-454); details: protein: recombinant; tags: N-terminal GST; dsDNA, one strand shown
# T3 sequence: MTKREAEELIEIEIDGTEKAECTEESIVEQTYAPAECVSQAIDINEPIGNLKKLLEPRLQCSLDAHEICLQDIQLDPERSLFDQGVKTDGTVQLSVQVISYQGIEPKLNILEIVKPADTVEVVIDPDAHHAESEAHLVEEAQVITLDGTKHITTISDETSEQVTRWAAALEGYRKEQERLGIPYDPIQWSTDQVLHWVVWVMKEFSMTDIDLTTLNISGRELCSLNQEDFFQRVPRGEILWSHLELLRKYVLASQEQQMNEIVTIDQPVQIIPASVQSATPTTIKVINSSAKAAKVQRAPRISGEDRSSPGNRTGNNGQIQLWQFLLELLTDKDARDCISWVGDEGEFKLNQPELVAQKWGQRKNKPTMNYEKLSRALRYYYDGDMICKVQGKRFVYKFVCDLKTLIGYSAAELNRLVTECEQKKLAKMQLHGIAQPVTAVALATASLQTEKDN
# Procedure, shortened: as §1
# [4] = molecular target: T4, ERG (Homo sapiens, UniProt P11308 1-479); details: protein: recombinant; tags: N-terminal GST; dsDNA, one strand shown
# T4 sequence: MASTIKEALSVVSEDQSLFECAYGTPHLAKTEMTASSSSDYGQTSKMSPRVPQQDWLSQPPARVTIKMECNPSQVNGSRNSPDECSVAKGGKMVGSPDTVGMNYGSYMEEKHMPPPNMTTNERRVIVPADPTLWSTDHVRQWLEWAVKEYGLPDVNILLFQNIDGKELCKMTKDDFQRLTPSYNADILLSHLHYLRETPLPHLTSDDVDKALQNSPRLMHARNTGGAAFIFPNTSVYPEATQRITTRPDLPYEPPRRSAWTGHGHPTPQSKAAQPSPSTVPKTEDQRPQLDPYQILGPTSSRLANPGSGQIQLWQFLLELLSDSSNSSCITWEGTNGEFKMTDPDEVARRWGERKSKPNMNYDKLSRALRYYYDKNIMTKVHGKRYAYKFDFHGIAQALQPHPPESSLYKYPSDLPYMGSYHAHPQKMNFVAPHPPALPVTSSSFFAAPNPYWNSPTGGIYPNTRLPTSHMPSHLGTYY
# Procedure, shortened: as §1
# [5] = molecular target: ELF1 (Homo sapiens, UniProt P32519 1-619); details: protein: recombinant; tags: N-terminal GST; dsDNA, one strand shown
# Procedure, shortened: as §1
# [6] = molecular target: T5, EHF (Homo sapiens, UniProt Q9NZC4 1-300); details: protein: recombinant; tags: N-terminal GST; dsDNA, one strand shown
# T5 sequence: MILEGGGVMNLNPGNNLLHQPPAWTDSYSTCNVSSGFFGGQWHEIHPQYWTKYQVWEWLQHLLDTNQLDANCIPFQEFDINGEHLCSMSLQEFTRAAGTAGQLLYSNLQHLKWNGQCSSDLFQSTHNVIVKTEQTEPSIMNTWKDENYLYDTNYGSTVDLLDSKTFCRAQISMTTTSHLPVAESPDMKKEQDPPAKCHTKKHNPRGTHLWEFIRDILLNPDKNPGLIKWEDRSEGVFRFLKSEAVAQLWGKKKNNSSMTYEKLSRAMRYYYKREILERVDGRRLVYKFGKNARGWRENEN
# Procedure, shortened: as §1
# [7] = molecular target: SPI1 (Homo sapiens, UniProt P17947 1-270); details: protein: recombinant; tags: N-terminal GST; dsDNA, one strand shown
# Procedure, shortened: as §1
# [8] = molecular target: SPIB (Homo sapiens, UniProt Q01892 1-262); details: protein: recombinant; tags: N-terminal GST; dsDNA, one strand shown
# Procedure, shortened: as §1
# [9] = molecular target: T6, ELK3 (Homo sapiens, UniProt P41970 1-407); details: protein: recombinant; tags: N-terminal GST; dsDNA, one strand shown
# T6 sequence: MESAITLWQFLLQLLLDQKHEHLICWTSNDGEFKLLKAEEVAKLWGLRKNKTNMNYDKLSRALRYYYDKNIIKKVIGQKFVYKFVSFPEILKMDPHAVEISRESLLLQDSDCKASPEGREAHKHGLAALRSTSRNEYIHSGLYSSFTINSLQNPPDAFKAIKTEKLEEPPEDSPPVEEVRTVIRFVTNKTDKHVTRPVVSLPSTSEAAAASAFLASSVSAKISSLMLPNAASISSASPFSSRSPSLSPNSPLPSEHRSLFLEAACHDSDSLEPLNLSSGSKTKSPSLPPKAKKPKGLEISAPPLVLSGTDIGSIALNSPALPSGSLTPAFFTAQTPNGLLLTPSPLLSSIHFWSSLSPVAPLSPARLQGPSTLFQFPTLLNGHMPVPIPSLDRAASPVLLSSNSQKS
# Procedure, shortened: as §1
# [10] = molecular target: T7, FEV (Homo sapiens, UniProt Q99581 1-238); details: protein: recombinant; tags: N-terminal GST; dsDNA, one strand shown
# T7 sequence: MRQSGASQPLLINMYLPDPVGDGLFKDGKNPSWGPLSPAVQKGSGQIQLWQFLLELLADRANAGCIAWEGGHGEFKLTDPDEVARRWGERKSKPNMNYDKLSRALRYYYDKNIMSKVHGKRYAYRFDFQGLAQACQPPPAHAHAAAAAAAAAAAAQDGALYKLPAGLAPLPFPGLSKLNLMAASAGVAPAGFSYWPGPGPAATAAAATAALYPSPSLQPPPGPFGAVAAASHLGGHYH
# Procedure, shortened: as §1
# [11] = molecular target: ETV5 (Homo sapiens, UniProt P41161 1-510); details: protein: recombinant; tags: N-terminal GST; dsDNA, one strand shown
# Procedure, shortened: as §1
# [12] = molecular target: HSF1 (Homo sapiens, UniProt Q00613 1-529); details: protein: recombinant; tags: N-terminal GST; chain copies: 3; dsDNA, one strand shown
# Procedure, shortened: as §1
# [13] = molecular target: T8, SPIC (Homo sapiens, UniProt Q8N5J4 1-248); details: protein: recombinant; tags: N-terminal GST; dsDNA, one strand shown
# T8 sequence: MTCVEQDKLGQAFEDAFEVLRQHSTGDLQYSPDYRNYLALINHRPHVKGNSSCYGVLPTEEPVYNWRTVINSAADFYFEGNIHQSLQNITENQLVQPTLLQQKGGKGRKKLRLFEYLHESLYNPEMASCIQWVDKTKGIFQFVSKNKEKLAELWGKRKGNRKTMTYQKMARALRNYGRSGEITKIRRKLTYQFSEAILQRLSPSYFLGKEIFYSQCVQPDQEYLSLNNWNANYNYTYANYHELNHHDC
# Procedure, shortened: as §1
# [14] = molecular target: ELF4 (Homo sapiens, UniProt Q99607 1-663); details: protein: recombinant; tags: N-terminal GST; dsDNA, one strand shown
# Procedure, shortened: as §1
# [15] = molecular target: T9, ELK4 (Homo sapiens, UniProt P28324-2 1-405); details: protein: recombinant; tags: N-terminal GST; dsDNA, one strand shown
# T9 sequence: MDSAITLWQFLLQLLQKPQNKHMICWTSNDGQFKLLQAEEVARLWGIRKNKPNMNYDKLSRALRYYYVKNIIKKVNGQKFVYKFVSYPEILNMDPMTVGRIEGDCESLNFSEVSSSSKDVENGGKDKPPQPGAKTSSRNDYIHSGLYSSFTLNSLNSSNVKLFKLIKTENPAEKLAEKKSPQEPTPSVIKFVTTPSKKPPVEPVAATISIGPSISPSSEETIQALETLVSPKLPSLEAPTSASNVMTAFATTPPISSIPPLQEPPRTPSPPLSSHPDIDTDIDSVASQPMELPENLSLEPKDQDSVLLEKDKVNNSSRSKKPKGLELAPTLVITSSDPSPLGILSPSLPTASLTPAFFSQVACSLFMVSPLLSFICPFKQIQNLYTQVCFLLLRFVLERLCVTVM
# Procedure, shortened: as §1
# [16] = molecular target: T10, ETV2 (Homo sapiens, UniProt O00321 1-342); details: protein: recombinant; tags: N-terminal GST; dsDNA, one strand shown
# T10 sequence: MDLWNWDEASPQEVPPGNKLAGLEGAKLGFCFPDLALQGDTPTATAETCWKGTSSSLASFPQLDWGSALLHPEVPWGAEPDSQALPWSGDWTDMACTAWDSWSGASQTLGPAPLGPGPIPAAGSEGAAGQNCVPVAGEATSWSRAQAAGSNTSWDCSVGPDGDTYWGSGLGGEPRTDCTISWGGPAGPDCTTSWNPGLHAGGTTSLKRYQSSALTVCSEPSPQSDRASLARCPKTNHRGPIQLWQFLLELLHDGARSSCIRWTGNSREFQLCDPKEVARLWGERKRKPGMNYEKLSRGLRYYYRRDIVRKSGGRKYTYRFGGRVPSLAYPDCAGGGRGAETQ
# Procedure, shortened: as §1
# [17] = molecular target: T11, ELF3 (Homo sapiens, UniProt P78545 1-371); details: protein: recombinant; tags: N-terminal GST; dsDNA, one strand shown
# T11 sequence: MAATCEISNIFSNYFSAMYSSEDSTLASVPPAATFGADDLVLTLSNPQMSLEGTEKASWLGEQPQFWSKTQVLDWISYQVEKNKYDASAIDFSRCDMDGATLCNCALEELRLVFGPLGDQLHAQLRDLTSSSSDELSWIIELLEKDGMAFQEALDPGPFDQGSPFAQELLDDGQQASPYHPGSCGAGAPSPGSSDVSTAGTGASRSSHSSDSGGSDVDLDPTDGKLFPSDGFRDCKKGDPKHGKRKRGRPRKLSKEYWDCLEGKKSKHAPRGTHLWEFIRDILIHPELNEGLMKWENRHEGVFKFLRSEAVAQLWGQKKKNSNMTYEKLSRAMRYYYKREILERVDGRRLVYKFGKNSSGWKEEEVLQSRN
# Procedure, shortened: as §1
# [18] = molecular target: CRX (Homo sapiens, UniProt O43186 1-299); details: protein: recombinant; tags: N-terminal GST; dsDNA, one strand shown
# Procedure, shortened: as §1
# [19] = molecular target: ETV1 (Homo sapiens, UniProt P50549 1-477); details: protein: recombinant; tags: N-terminal GST; dsDNA, one strand shown
# Procedure, shortened: as §1
# Sequence of SPIB (Q01892 whole entry): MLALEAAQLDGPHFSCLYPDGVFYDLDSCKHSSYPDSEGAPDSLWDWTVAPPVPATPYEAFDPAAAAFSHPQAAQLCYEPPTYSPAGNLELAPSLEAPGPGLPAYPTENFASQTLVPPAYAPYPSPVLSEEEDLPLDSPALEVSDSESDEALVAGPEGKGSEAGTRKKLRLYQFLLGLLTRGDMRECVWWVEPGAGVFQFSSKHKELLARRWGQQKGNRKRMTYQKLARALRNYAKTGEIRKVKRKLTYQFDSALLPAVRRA
# Sequence of ETV5 (P41161 whole entry): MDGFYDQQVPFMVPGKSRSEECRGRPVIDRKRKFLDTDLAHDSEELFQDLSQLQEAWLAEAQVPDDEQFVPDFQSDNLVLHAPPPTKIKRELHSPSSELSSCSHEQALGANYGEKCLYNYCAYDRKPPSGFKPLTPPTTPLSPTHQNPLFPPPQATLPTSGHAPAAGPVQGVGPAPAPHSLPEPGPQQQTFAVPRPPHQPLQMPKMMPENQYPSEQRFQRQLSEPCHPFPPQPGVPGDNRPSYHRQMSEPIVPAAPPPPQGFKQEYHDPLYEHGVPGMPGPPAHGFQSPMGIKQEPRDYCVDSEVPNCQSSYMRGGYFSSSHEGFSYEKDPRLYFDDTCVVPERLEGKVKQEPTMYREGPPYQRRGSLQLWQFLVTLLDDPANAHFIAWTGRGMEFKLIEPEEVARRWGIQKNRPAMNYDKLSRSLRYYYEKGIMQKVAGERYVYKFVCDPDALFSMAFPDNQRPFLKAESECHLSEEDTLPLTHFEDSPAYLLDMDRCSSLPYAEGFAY
# Sequence of CRX (O43186 whole entry): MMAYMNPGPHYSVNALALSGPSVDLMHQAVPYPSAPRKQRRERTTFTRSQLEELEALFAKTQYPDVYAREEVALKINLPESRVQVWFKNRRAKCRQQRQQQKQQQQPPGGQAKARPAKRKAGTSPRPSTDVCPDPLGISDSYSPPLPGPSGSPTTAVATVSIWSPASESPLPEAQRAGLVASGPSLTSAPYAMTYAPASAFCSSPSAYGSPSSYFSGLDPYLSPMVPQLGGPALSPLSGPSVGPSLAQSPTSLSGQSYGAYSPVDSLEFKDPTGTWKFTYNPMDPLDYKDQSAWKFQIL
# Sequence of HSF1 (Q00613 whole entry): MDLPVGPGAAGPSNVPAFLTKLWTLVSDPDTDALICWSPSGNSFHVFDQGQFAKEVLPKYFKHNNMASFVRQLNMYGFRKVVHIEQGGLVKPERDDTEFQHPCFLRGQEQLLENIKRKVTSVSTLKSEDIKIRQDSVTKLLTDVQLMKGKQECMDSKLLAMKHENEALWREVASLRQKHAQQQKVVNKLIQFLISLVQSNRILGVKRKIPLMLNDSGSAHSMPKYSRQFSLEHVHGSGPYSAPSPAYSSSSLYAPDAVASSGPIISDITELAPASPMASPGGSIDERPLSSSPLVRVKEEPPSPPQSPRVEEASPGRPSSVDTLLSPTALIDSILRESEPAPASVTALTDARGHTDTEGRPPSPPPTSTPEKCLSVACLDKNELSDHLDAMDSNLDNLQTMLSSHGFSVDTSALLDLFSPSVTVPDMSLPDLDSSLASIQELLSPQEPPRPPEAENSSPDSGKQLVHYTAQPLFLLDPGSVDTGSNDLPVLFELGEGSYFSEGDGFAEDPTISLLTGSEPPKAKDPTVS
# Sequence of ELF4 (Q99607 whole entry): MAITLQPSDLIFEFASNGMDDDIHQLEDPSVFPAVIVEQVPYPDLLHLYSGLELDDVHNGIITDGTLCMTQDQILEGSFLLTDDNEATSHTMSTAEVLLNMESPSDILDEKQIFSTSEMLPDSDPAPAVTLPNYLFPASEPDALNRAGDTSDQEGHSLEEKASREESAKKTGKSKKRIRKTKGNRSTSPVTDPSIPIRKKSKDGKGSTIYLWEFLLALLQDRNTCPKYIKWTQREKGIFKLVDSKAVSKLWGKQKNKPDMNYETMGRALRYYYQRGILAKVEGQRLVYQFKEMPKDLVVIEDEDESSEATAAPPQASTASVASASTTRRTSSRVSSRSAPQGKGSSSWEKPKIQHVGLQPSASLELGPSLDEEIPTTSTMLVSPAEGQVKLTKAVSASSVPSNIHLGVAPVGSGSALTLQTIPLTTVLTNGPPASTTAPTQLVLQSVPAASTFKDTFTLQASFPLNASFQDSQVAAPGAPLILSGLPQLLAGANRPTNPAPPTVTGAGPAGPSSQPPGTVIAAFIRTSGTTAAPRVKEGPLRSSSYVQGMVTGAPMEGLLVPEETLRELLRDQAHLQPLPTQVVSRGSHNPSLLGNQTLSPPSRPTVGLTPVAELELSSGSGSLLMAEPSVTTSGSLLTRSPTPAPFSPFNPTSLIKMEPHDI
# Sequence of ETV1 (P50549 whole entry): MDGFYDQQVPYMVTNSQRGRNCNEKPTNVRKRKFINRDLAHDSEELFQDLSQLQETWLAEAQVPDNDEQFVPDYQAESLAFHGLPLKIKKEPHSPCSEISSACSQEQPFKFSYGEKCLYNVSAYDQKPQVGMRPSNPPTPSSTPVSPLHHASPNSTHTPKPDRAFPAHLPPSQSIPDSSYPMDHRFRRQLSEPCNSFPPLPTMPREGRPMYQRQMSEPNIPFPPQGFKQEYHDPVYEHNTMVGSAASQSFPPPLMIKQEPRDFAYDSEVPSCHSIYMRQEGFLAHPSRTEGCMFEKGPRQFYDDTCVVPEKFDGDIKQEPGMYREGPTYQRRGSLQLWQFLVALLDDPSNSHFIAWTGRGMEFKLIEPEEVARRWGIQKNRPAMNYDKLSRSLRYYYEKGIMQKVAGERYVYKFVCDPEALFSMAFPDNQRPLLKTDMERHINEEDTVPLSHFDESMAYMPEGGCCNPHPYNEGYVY
# Sequence of ELF1 (P32519 whole entry): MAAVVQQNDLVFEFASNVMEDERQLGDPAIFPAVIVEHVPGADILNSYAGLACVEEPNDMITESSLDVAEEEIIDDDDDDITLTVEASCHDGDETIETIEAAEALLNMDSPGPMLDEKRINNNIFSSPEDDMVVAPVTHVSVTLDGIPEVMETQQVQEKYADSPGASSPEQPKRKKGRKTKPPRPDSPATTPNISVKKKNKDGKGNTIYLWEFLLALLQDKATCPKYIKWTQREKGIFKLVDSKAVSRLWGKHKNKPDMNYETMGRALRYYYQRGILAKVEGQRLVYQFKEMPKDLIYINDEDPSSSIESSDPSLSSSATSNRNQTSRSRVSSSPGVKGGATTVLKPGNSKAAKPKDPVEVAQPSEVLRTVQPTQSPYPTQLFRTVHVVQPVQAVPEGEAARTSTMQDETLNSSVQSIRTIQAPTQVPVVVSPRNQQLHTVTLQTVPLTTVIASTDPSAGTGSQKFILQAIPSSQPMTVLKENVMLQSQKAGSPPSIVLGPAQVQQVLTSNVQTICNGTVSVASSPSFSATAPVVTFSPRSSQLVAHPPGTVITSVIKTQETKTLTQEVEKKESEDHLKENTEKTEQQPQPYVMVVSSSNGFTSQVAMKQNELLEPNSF
sequence,measurement,setting,value
TTACCT,binding signal,[1],"1.12 fold enrichment (6-mer frequency, TF over GST control)"
same,binding signal,[2],"1.19 fold enrichment (6-mer frequency, TF over GST control)"
same,binding signal,[3],"1.32 fold enrichment (6-mer frequency, TF over GST control)"
same,binding signal,[4],"1.17 fold enrichment (6-mer frequency, TF over GST control)"
same,binding signal,[5],"1.19 fold enrichment (6-mer frequency, TF over GST control)"
same,binding signal,[6],"1.31 fold enrichment (6-mer frequency, TF over GST control)"
same,binding signal,[7],"1.19 fold enrichment (6-mer frequency, TF over GST control)"
same,binding signal,[8],"1.4 fold enrichment (6-mer frequency, TF over GST control)"
same,binding signal,[9],"1.22 fold enrichment (6-mer frequency, TF over GST control)"
same,binding signal,[10],"1.26 fold enrichment (6-mer frequency, TF over GST control)"
same,binding signal,[11],"1.35 fold enrichment (6-mer frequency, TF over GST control)"
same,binding signal,[12],"1.45 fold enrichment (6-mer frequency, TF over GST control)"
same,binding signal,[13],"1.01 fold enrichment (6-mer frequency, TF over GST control)"
same,binding signal,[14],"1.21 fold enrichment (6-mer frequency, TF over GST control)"
same,binding signal,[15],"1.32 fold enrichment (6-mer frequency, TF over GST control)"
same,binding signal,[16],"1.32 fold enrichment (6-mer frequency, TF over GST control)"
same,binding signal,[17],"1.2 fold enrichment (6-mer frequency, TF over GST control)"
same,binding signal,[18],"2.09 fold enrichment (6-mer frequency, TF over GST control)"
same,binding signal,[19],"1.32 fold enrichment (6-mer frequency, TF over GST control)"

# From paper PMC7862700, “An all-to-all approach to the identification of sequence-specific readers for epigenetic DNA modifications on cytosine”
